From PubChem
Lmaj promast: Leishmania major promastigote growth inhibition, primary screen | 200,000 tested, 9% active | inhibition, % at 10 µM | AID 1063, 2008 | Leishmania major promastigotes, resazurin fluorescence viability; in the data active = inhibition above about 50%;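 note: promastigotes grown with compound for 44 hours at 28 °C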
RAM inhibit: inhibitors of the yeast RAM network, primary screen, dse1pr::URA3 reporter, 5-FOA selection; S. cerevisiae dse1pr::URA3 reporter, 5-FOA growth OD615, 2 d; analog-sensitive cbk1-as2 kinase mutant strain; inhibition, % at 50 µM; 190,000 tested, 1.8% active;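 active = inhibition above a set limit, 3 SD over mean compound inhibition, cut at about 8.4% in these data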;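 note: 0% = DMSO-only wells with no growth and 100% = 10 µM 1-NA-PP1 full growth; inhibition rescues growth on 5-FOA so higher OD means more RAM inhibition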
CHOP inh: inhibitors of CHOP promoter induction, primary screen, cell-based, unfolded protein response, luciferase reporter | inhibition, % at 10 µM | AID 2732, 2010 | CHO-K1 CHOP-promoter luciferase, tunicamycin-induced, 15-18 h | 220,000 tested, 3.8% active;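 active = compounds that reduced the stress-induced luciferase reporter signal by more than about 70% of percent inhibition, limit read from the data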;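 note: 0% = tunicamycin plus vehicle and 100% = wells without tunicamycin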
WT yeast gro inh: growth inhibition of WT strain, primary screen, mitochondrial fusion inhibitor project, WT and mutant strains, chemical genetic; mitochondrial fusion phenotypic screen; inhibition, % at 10 µM; 190,000 tested, 2.1% active; in the data active = inhibition above about 58%; tested in S. cerevisiae
* = called active by the depositor; · = not tested or not shown; ! = not confirmed by another sample. An excerpt weighted towards active compounds, which were near 13% of everything screened.

SMILES | Lmaj promast | RAM inhibit | CHOP inh | WT yeast gro inh
Cc1ccc(C)c(-n2c(-c3ccc(Br)cc3)csc2=NC(=O)c2ccccc2F)c1 | · | · | 16.0 | ·
COCCNC(=O)CSc1cc(=O)n(C)c2cc(Cl)ccc12 | 3.1 | 0.7 | 4.4 | -13.5
Cc1nn(-c2ccc(F)cc2)c(C)c1CN1CCN(Cc2ccccc2)C(CCO)C1 (stereo unspecified) | 13.4 | 2.2 | 17.7 | 10.3
CC1CCCCN1C/C=C/c1ccccc1[N+](=O)[O-] (stereo unspecified) | 85.2* | -1.0 | 38.8 | -16.4
Cc1cccc(-n2ncc3c(N4CC(C)CC(C)C4)ncnc32)c1 (stereo unspecified) | 11.0 | 4.6 | 65.0 | 78.3*
O=C(CSCc1ccc(Cl)cc1)N/N=C/c1ccc(Cl)cc1Cl | -8.4 | 4.0 | 91.1* | 6.5
COc1cc(NC(=O)Cc2cccs2)c(C(=O)O)cc1OC | -5.0 | 6.1 | 3.1 | 1.0
Nc1ccc(C23CC4CC(CC(O)(C4)C2)C3)cc1 | -0.9 | 2.7 | 11.9 | -2.1
Clc1ccc2nc(-c3ccccc3)c(CN3CCOCC3)n2c1 | 59.6* | 1.8 | -11.8 | 10.0
COc1ccc(CC(=O)OCC(=O)NCc2ccccc2Cl)cc1OC | -8.7 | -0.3 | 7.1 | -3.0
O=C(CCSc1nnc(-c2ccco2)o1)Nc1ccc(F)cc1 | -11.7 | 1.2 | 6.9 | -3.9
COc1ccc(C(=O)/C=C/Nc2ccc(S(=O)(=O)Nc3cccc(C(C)=O)c3)cc2)cc1 | 6.4 | 4.5 | 78.7* | -5.4
Cc1ccc2c(CN3CCN(C(=O)c4ccco4)CC3)cc(=O)oc2c1C | 5.7 | 0.0 | 18.7 | -2.8
CC(=O)C1=C(O)C(=O)N(C)C1c1ccccc1[N+](=O)[O-] (stereo unspecified) | · | · | 4.2 | ·
COCC(C)NC(=S)NCCc1ccc(Cl)cc1Cl (stereo unspecified) | 3.2 | -0.1 | -17.4 | 61.2*
COc1ccccc1Oc1ccc(S(=O)(=O)NCc2ccccn2)cc1 | 52.3* | 0.9 | 26.9 | 0.8
O=C(CSc1nc2nc3c(cc2c(=O)n1-c1ccccc1)CCCC3)Nc1cccc2ccccc12 | 29.1 | 3.0 | 28.5 | 9.1
CN(c1ccccc1C(=O)N1CCN(Cc2ccc3c(c2)OCO3)CC1)S(C)(=O)=O | -4.2 | -0.4 | 33.6 | -0.9
CCN(c1ccccc1)S(=O)(=O)c1ccc(OC)c(NC(=O)C2CC(=O)N(Cc3ccccc3)C2)c1 (stereo unspecified) | · | · | -2.5 | ·
CCOC(=O)c1cnc(-c2ccccc2)nc1-c1ccccc1 | 24.0 | 0.7 | 28.4 | 64.5*
NC(=O)c1c(NC(=O)CCCn2cnc([N+](=O)[O-])n2)sc2c1CCCC2 | 54.5* | 0.3 | 4.7 | 8.5
O=c1cc(O)c2ccccc2n1Cc1ccccc1 | -7.6 | 1.6 | 9.0 | 6.8
COc1cccc(CNCCO)c1OCc1ccccc1 | -4.6 | -0.4 | -10.8 | -14.2
COc1ccc(CN2C(=O)CS/C2=N/N=C/c2ccccc2)cc1 | · | · | 11.3 | ·
CCOC(=O)N1CCC(=NNc2ccnc3cc(Cl)ccc23)CC1 | 61.4* | 1.6 | -3.4 | 28.9
SMILES | Lmaj promast | RAM inhibit | CHOP inh | WT yeast gro inh
CCC(C(=O)NC1CCCCC1)N(Cc1cccs1)C(=O)c1snc(C(N)=O)c1N (stereo unspecified) | 12.3 | -0.2 | 1.6 | 20.9
Cc1ccc(C(OC(=O)c2ccco2)C(=O)NCc2cccs2)cc1 (stereo unspecified) | 55.9* | 1.4 | -34.3 | -2.5
O=c1[nH]c(=O)n(Cc2ccco2)c2c1C(C(F)(F)F)(C(F)(F)F)N=C(CCC1CCCCC1)N2 | 3.4 | 5.4 | 40.6 | 18.8
O=C(NCc1cccnc1)c1ccc(CN2CCc3ccccc3C2)cc1 | 63.0* | 2.3 | 2.7 | -0.7
CC1CCN(c2[nH]c(=S)c(C#N)c3c2CCCC3)CC1 | 100.1* | 0.2 | 27.9 | 5.0
Cc1cc(=O)[nH]c(SC(C(=O)O)c2ccccc2)n1 (stereo unspecified) | 72.9* | -0.5 | 5.1 | -20.4
O=c1c2ccccc2nc(CSc2ncnc3nc[nH]c23)n1-c1cccc(C(F)(F)F)c1 | 10.4 | 8.0 | 6.2 | 3.5
COc1ccc(N/C=C/C(=O)c2ccc(Oc3ncccn3)cc2)cc1 | -1.6 | 1.9 | 65.7 | 69.7*
CCC(C(=O)O)N1C(=O)C2CCCCC2C1=O (stereo unspecified) | · | · | -22.9 | ·
CCOC(=O)c1ccc(NC(=O)Nc2ccc(OC)c(OC)c2)cc1 | 57.7* | 1.2 | 12.5 | 5.3
Cc1cc(C)nc(Nc2ncc(O)n2-c2ccccc2)n1 | -1.9 | 0.0 | 15.5 | 64.4*
O=C1NC[C@H](Cc2ccc(O)cc2)N(CC2CCCCC2)C1=O | · | · | 24.6 | ·
